BL2 CD40 inh: CD40 pathway inhibition in BL2 cells | hit rate 0.94% among 83,000 | inhibition, % at 10 µM | AID 1053188 | BL2 NF-kB luciferase reporter, CD40L-induced, 4 h;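 active = mean inhibition of at least 50% with a set share of replicates also reaching that level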
A number is an active result; i = inactive; [ ] = remark or other dose. Shown is part of a subset that was picked to be rich in hits.

SMILES	BL2 CD40 inh
COc1ccc2c3c(n(C)c2c1)[C@@H](CO)N(C(=O)Nc1ccc(F)cc1)CC31CN(Cc2ccccc2F)C1	58.2[25 µM]
CCCCn1c(NC(=O)c2ccc(Br)o2)c(S(=O)(=O)c2ccccc2)c2nc3ccccc3nc21	66
CO[C@@H]1CN(C)C(=O)c2cc(NS(=O)(=O)c3cn(C)cn3)ccc2OC[C@H](C)NC[C@H]1C	i
Cc1ccc(S(=O)(=O)N2[C@@H]3CNC[C@H]2C3c2ccc(/C=C/c3ccccc3)cc2)cc1 (stereo partly specified)	i
CC=Cc1cc2c(c(=O)o1)C(=O)C(O)C(C)O2 (stereo unspecified)	41
C[C@@H]1CN([C@@H](C)CO)C(=O)CCCn2cc(nn2)CO[C@@H]1CN(C)C(=O)c1ccc2ccn(C)c2c1	i
COc1ccccc1N1CCN(c2ccc(S(=O)(=O)N3CCN(C)CC3)cn2)CC1	i
COc1ccc(C(=O)O/N=C(/C)c2cccs2)cc1	58.6
CC(C)Sc1nc2ccccc2c(=O)[nH]1	i
C[C@@H]1CN([C@@H](C)CO)C(=O)Cc2cc(NC(=O)Nc3ccc(C(F)(F)F)cc3)ccc2O[C@H]1CN(C)Cc1ccc2c(c1)OCO2	i
CCCC(=O)NNC(=O)CCC(=O)Nc1ccccc1Cl	i
CO[C@H]1CN(C)C(=O)c2cc(NC(=O)c3ccc(F)cc3)ccc2OC[C@@H](C)N(C(=O)CC2CC2)C[C@@H]1C	i
COc1ccc(S(=O)(=O)N(C)C[C@@H]2Oc3ccc(NC(=O)CCN4CCOCC4)cc3CC(=O)N([C@H](C)CO)C[C@H]2C)cc1	i
COc1ccc(S(=O)(=O)Nc2ccc3c(c2)C(=O)N([C@H](C)CO)C[C@@H](C)[C@H](CN(C)Cc2ccc(C(F)(F)F)cc2)OCCCC[C@H](C)O3)cc1	i
COc1ccc(S(=O)(=O)Nc2ccc3c(c2)C(=O)N([C@@H](C)CO)C[C@H](C)[C@@H](CN(C)Cc2ccc(C(F)(F)F)cc2)OCCCC[C@H](C)O3)cc1	i
COc1ccc2c3c([nH]c2c1)[C@@H](CO)N(Cc1ccc(Cl)cc1)CC31CN(S(C)(=O)=O)C1	i
CC(C)NC(=O)N(C)C[C@H]1Oc2ccc(N(C)C)cc2C(=O)N(C)C[C@H]1C	i
O=C(C1CC1)N1CC[C@@H]2[C@H]1c1cc(Br)ccc1N[C@@H]2CO	i
C[C@H]1CN([C@@H](C)CO)C(=O)c2ccccc2-c2ccccc2CO[C@H]1CN(C)Cc1ccccc1C(F)(F)F	i
CN1CCN(C(=O)C[C@H]2CC[C@H]3[C@@H](COc4ccc(NC(=O)c5cccs5)cc4C(=O)N3C)O2)CC1	i
O=[N+]([O-])c1ccc(Sc2ccccn2)nc1	i
O=C(NCC[C@@H]1CC[C@H](NC(=O)C2CCCC2)[C@@H](CO)O1)c1cnccn1	i
COc1ccccc1CN(C)C[C@@H]1OCc2ccccc2-c2c(n(C)c3ccccc23)C(=O)N([C@H](C)CO)C[C@H]1C	i
C[C@@H]1CN([C@H](C)CO)C(=O)c2cc(NC(=O)Nc3cccc4ccccc34)ccc2O[C@@H](C)CCCCO[C@H]1CN(C)Cc1ccc(C(F)(F)F)cc1	49[25 µM]
C[C@H]1CCCCO[C@H](CN(C)C(=O)c2ccccc2)[C@@H](C)CN([C@@H](C)CO)C(=O)c2cc(NC(=O)NC3CCCCC3)ccc2O1	i
SMILES	BL2 CD40 inh
Fc1ccc(CN2[C@@H]3CN(CC(F)(F)F)C[C@H]2C3c2ccc(Br)cc2)cc1 (stereo partly specified)	i
O=c1[nH]c(C(F)(F)F)nc2ccccc12	i
CN(C)CCCCOc1ccc(F)cc1	i
C[C@H](NC(=O)[C@@H]1[C@@H](CO)[C@@H]2Cn3c(cccc3=O)[C@@H]2N1Cc1cccnc1)c1ccccc1	i
COc1ccc2c3c(n(C)c2c1)[C@H](CO)N(C)CC31CCN(C(=O)NC(C)C)CC1	i
C[C@@H]1CN([C@H](C)CO)C(=O)c2c(c3ccccc3n2C)-c2ccccc2CO[C@H]1CN(C)Cc1ccccc1C(F)(F)F	i
CN(C)S(=O)(=O)c1ccc(NC(=O)Cn2ccsc2=N)cc1	i
O=C1CCC(=O)N[C@H](c2ccc(F)cc2)C/C=C\C[C@@H](c2ccc(F)cc2)N1	i
C[C@H](CO)N1C[C@H](C)[C@@H](CN(C)Cc2ccccc2)OCc2ccccc2-c2ccccc2C1=O	i
CN1c2ccc(-c3ccccc3F)cc2[C@@H]2[C@@H](CCN2S(=O)(=O)c2ccc(F)cc2)[C@@H]1CO	i
CN(C)S(=O)(=O)c1ccc(NC=O)cc1	27
O=C1C=CC(=O)c2c(O)c(N3CCN(CCOCCO)CC3)c(Br)c(O)c21	85.4
CN(C)c1ccc(NC(=O)c2ccc3c(c2)nnn3C)cc1	i
CO[C@@H](CN(C)C(=O)C1CC1)[C@H](C)CN(C(=O)Nc1ccc(C(F)(F)F)cc1)[C@@H](C)CO	i
O=C(Nc1cccc(N2C(=O)C=CC2=O)c1)c1cccs1	99
O=C(c1ccncc1)N1CC[C@@H]2[C@H](CO)Nc3ccc(-c4ccc(F)cc4)cc3[C@@H]21	i
CC(=O)N(CCC(Cc1ccccc1)c1ccc2c(c1)OCO2)Cc1ccccc1F (stereo unspecified)	i
CCNC1=C(Cl)C(=O)c2ccccc2C1=O	i
O=C(c1cccc(F)c1)N1CC[C@@H]2[C@@H](CO)Nc3ccc(-c4ccc(F)cc4)cc3[C@@H]21	i
O=C(Nc1ccc(F)cc1)N1C[C@H]2[C@@H](c3ccccc31)[C@@H](CO)N2C(=O)Cc1ccccc1	i
OC[C@@H]1Nc2ccc(C#Cc3ccc(F)cc3)cc2[C@H]2[C@@H]1CCN2Cc1ccc2c(c1)OCO2	i
COc1ccc(CN2CC3(CN(S(=O)(=O)c4ccc(C)cc4)C3)c3c([nH]c4cc(OC)ccc34)[C@H]2CO)cc1	54.5[25 µM]
CCCCC(C)Sc1nc2c([nH]1)c(=S)n(C)c(=O)n2C (stereo unspecified)	i
CO/N=C(\Cn1ncc(N2CCOCC2)c(Br)c1=O)c1ccc(Cl)cc1	i
COCCn1c(C)cc(C(=O)COC(=O)c2ccc(Cl)c(S(N)(=O)=O)c2)c1C	20.5
SMILES	BL2 CD40 inh
O=C(Cc1ccccc1)N1CC[C@@H]2[C@@H](CO)Nc3ccc(-c4cccc(F)c4)cc3[C@@H]21	i
N#C[C@H]1[C@H](c2ccccc2-c2ccccc2)[C@@H](CO)N1C(=O)NC1CCCCC1	i
C[C@@H]1CN([C@@H](C)CO)C(=O)c2cc(NC(=O)Nc3ccc4c(c3)OCO4)ccc2O[C@@H](C)CCCCO[C@@H]1CN(C)C(=O)CCCN(C)C	i
OCCOCCN1CCN(C(c2ccccc2)c2ccc(Cl)cc2)CC1 (stereo unspecified)	i
CN(C)Cc1csc(NC(=O)Nc2cccc(Cl)c2)n1	i
O=C(Cc1cccc2ccccc12)NC1CCCCCC1	i
C[C@@H]1CCCCO[C@H](CN(C)Cc2ccc(C(F)(F)F)cc2)[C@@H](C)CN([C@@H](C)CO)C(=O)c2cc(NC(=O)Nc3cccc4ccccc34)ccc2O1	51[25 µM]
COc1ccc(-c2onc(C)c2-c2ccc(C(=O)OC(C)C)o2)c(O)c1	34
CC(C)NC(=O)NC[C@H]1[C@H](c2ccccc2)[C@H](CO)N1C(=O)c1ccccc1	i
c1ccc(-n2nnc3c(N4CCOCC4)ncnc32)cc1	68.1
Cc1ccccc1OCC(=O)Nc1ccc2c(c1)Cc1ccccc1-2	i
